# From PubChem BioAssay (EPA / NIEHS)
# Values joined by “and” are separate entries in the source; they are usually repeats but may differ in a detail not shown here. Identical values can stand only once. Inconclusive results are not listed. Where a structure was tested more than once in an assay, its records may differ in their call. Active and inactive are the calls of the source. How the source made its calls: active means hit-call score of the fitted dose curve at least 0.9, where 1 is the maximum; inconclusive means response in the unintended direction; inactive means score below 0.9.
# Assay: TOX21_p53_BLA_p4_viability: Viability Assessment in the Tox21 HCT-116 p53 Agonism Beta-lactamase Assay, Phase 4 (AID 2283597);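 further: hits lower the luminescence signal meaning cytotoxicity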
# Source text: TOX21_p53_BLA_p4 is a cell-based, single-readout assay that uses HCT116, a human intestinal cell line, […] in a 1536-well plate.TOX21_p53_BLA_p4_viability is an assay readout measuring cellular ATP content and detected with CellTiter-Glo Luciferase-coupled ATP quantitation.TOX21_p53_BLA_p4_viability used a type of viability reporter where loss-of-signal activity can be used to understand changes in the cell viability. Furthermore, this assay endpoint can be referred to as a secondary readout, because this assay has produced multiple assay endpoints where this one serves a viability function. To generalize the intended target to other relatable targets, this assay endpoint is annotated to the cell cycle intended target family, where the subfamily is cytotoxicity.
# Thawing Method: Place 14 mL of pre-warmed thaw medium into a 15 mL of conical tub. Remove the vial of cells to be thawed from liquid nitrogen and thaw rapidly by placing at 37C in a water bath with gentle agitation for 1-2 minutes. Decontaminate the vial by wiping with 70% ethanol before opening in a biological safety cabinet. Transfer the vial contents drop-wise into 14 mL of thaw medium in a sterile 15-mL conical tub. Centrifuge cells at 900 rpm for 4 minutes and resuspend in thaw medium. Transfer contents to the T75 tissue culture flask containing Thaw Medium and place flask in a humidified 37C/5% CO2 incubator. Switch to growth medium at first passage.Propagation Method: Aspirate medium, rinse once in DPBS, add 0.25% Trypsin/EDTA and swirl to coat the cell evenly. Add an equal volume of Growth Medium to inactivate Trypsin after 2-3 minutes incubation at 37C. Centrifuge cells at 900 rpm for 4 minutes and resuspend in growth medium. Cell should be passage or fed at least twice a week.Assay Protocol: Harvest cells from culture in growth medium and resuspend in assay medium. 2.2 Dispense 4000 cells/5 uL/well into 1536-well black/clear bottom plates using a Multidrop dispenser. After the cells were incubated at 37C for 5 hours, 23 nL of compounds dissolved in DMSO were transferred to the assay plate by a PinTool resulting in a 217-fold dilution. Incubate the plates for 16 hours at 37C, 5% CO2. Add 1 uL of 6X LiveBLAzer FRET B/G (CCF4-AM) Substrate Mixture to each well using a BioRAPTR dispenser and incubate the plates at room temperature for 2 hours. Measure fluorescence intensity at 460 and 530 nm emission and 405 nm excitation by an Envision detector. Data is expressed as the ratio of 460nm/530nm emissions. Add 4 uL of Cell-titer Glo to each well using BioRAPTR and incubate the plates at room temperature for […]. For cell viability readout that measures cytotoxicity, 4 ul/well of CellTiter-Glo reagent was added into the assay plates using a Flying Reagent Dispenser. After 30 min incubation at room temperature, the luminescence intensity in the plates was measured using a ViewLux plate reader.
Structure (SMILES),outcome,AC50
CCCCOC(=O)CCCCCCCCC(=O)OCCCC,inactive,
Cc1c(C(=O)O)c(O)cc2c1C(=O)c1c(O)c([C@@H]3O[C@H](CO)[C@@H](O)[C@H](O)[C@H]3O)c(O)c(O)c1C2=O,inactive,
O=C(OCCCCCOC(=O)c1ccccc1)c1ccccc1,inactive,
O=C(O)Cc1ccccc1Nc1c(Cl)cccc1Cl,,46.1 µM (active)
CC=Cc1ccc(O)c(OC)c1,inactive,
Cc1ccc(C(C)C)c(O)c1,inactive,60.5 µM (active)
CCCc1cc(=O)[nH]c(=S)[nH]1,inactive,
NC(=O)Cn1c(=O)cc(CCN2CCN(c3nccc4sccc34)CC2)c2ccc(F)cc21,inactive,
CC(C)c1ccc(C(=O)N=C(N)N)cc1S(C)(=O)=O,inactive,
CN1CCN(Cc2cc(-c3ccc4[nH]c(=O)oc4c3)co2)[C@@H](c2ccc(F)cc2)C1,inactive,
Cc1cccc(Nc2cc(Cl)nc(SCC(=O)O)n2)c1C,inactive,
Cc1cccc(C)c1O,inactive,
COc1ccc(S(=O)(=O)N2C(=O)[C@@](c3ccccc3OC)(N3C[C@H](O)C[C@H]3C(=O)N(C)C)c3cc(Cl)ccc32)c(OC)c1,,67.7 µM (active)
O=c1[nH]cc(F)c(=O)[nH]1,inactive,15.7 µM (active) and 9.55 µM (active)
Cc1ccc(C)c(O)c1C,inactive,
CC1(C)CC(N=C=O)CC(C)(CN=C=O)C1 (stereo not given),inactive,
C[C@]12C=CC(=O)C=C1CC[C@@H]1[C@@H]2C(=O)C[C@@]2(C)[C@H]1CC[C@]2(O)C(=O)CO,inactive,
COCCOC[C@H](CC1(C(=O)NC2CCC(C(=O)O)CC2)CCCC1)C(=O)Oc1ccc2c(c1)CCC2 (stereo not given in full),inactive,

Structure (SMILES),outcome,AC50
Nc1ccccc1N,inactive,23 µM (active)
COc1cc(/C=C/C(=O)CC(=O)/C=C/c2ccc(O)c(OC)c2)ccc1O,inactive,88.4 µM (active) and 23 µM (active)
CC(=O)C(C)=CC1C(C)=CCCC1(C)C (stereo not given),inactive,
CCc1c(C(=O)NN2CCCCC2)nn(-c2ccc(Cl)cc2Cl)c1-c1ccc(Br)cc1,,2.1 µM (active)
Cc1oc(-c2ccccc2)nc1CCOc1cccc2c1ccn2CCC(=O)O,inactive,
Nc1ccc2c(c1)C(=O)c1ccccc1C2=O,inactive,
Cc1ccc2ncccc2c1,inactive,
CNC(=O)[C@H]1O[C@@H](n2cnc3c(NCc4cc(Cl)ccc4OCc4cc(C)no4)ncnc32)[C@H](O)[C@@H]1N,inactive,
COc1cc(S(=O)(=O)O)c(C)cc1N=Nc1c(O)ccc2cc(S(=O)(=O)O)ccc12,inactive,
O=[N+]([O-])C(CO)(CO)CO,inactive,
Cc1cccc([N+](=O)[O-])c1C,inactive,
CCCCCC(=O)O,inactive,
COc1cc(C=O)ccc1O,inactive,
CC(=O)OC/C=C(\C)CCC=C(C)C,inactive,
c1cc(-c2ccncc2)ccn1,inactive,
CCOC(=O)C(C)(C)Oc1ccc(Cl)cc1,inactive,
Nc1ccc(S(=O)(=O)c2ccc(N)cc2)cc1,inactive,
Cc1cc(=O)[nH]c(=S)[nH]1,inactive,
